# The sample as a whole holds a higher share of hits than the screen did.
# Shiga inhibitor – A qHTS for Small Molecule Inhibitors of Shiga Toxin. Vero cells, Shiga toxin protein synthesis inhibition reporter. inhibition, % at 38.7 µM. hit rate 9.2% among 290,000. AID 2315, 2010; in the data active = inhibition mostly above about 28%, no sharp cut-off; inactive = mostly below about 43%; also: 0% is about no effect
# AMA1 RON2 block – qHTS for Inhibitors of AMA1-RON; Towards Development of Antimalarial Drug Lead: Primary Screen. Potency, µM (doses to about 58.2 µM), for the others: at the top dose activity change, negative = inhibition, most hits filed as inhibitors. Plasmodium falciparum AMA1 (3D7) - RON2 peptide interaction. hit rate 0.2% among 360,000. AID 720542, 2013. AlphaScreen AMA1-biotinylated RON2 peptide binding; active = well fitted inhibition curve with a large enough effect; inconclusive = small, poorly fitted or top-dose-only effect; inactive = no such curve, though single readings can be large or run the other way;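 also: potency is read from the fitted curve at half-maximal effect; 0% = vehicle wells and -100% = peptide control; nearly all actives have a fitted effect of over 45% in size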
#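 AMA1 (3D7) with his tag at 25 nM final met compounds first, then biotinylated RON2 peptide at 25 nM; detection used donor plus acceptor beads, 10 µg/mL apiece, read by AlphaScreen after 30 min at room temperature.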
# MARV entry inh – qHTS for inhibitors of binding or entry into cells for Marburg Virus. Marburg virus pseudotyped entry inhibition, cell reporter. Potency, µM (doses to about 37.8 µM), for the others: at the highest dose activity change, negative = inhibition, actives largely listed as inhibitors. hit rate 1.8% among 300,000; calls by dose curve; tested in HEK293 cells; also: potency is read from the fitted curve at half-maximal effect; % is scaled to controls: 0 for no effect and ±100 for the full control effect
# Cycloheximide cs – Cycloheximide Counterscreen for Small Molecule Inhibitors of Shiga Toxin | cell reporter, cycloheximide protein synthesis inhibition counterscreen | max response, % | hit rate 12% among 300,000 | AID 2314, 2010; in the data active = max response mostly above about 13%, no sharp cut-off; inactive = mostly below about 14%; also: read at 38.3 µM for the half of the compounds with a filed dose; 0% is about no effect
# Lassa entry inh – qHTS for Inhibitors of binding or entry into cells for Lassa Virus. Lassa virus pseudotype entry inhibition, cell reporter. hit rate 1.2% among 300,000. Potency, µM (titrated, usually from 37.9 µM), without a hit: at the top dose activity change, negative = inhibition, hits mostly inhibitors; calls by dose curve; tested in HEK293 cells; also: potency is read from the fitted curve at half-maximal effect; % is scaled to controls: 0 for no effect and ±100 for the full control effect; nearly all actives have a fitted effect of over 50% in size
# * = called active by the depositor; u = inconclusive; x = no result given; ! = not active in a repeat; [ ] = remark or other dose.
SMILES,Shiga inhibitor,AMA1 RON2 block,MARV entry inh,Cycloheximide cs,Lassa entry inh
CCOc1nc(C)ccc1-c1noc(-c2ccco2)n1,42,17%,11%,32*,24%[14.3 µM]
COc1cccc(C2=CC(c3ccc(N(C)C)cc3)n3nnnc3N2)c1 (stereo not given),50*,-15%,u,25*,-28%
Clc1ccc(-c2nnc(COc3ncnc4ccccc34)o2)cc1,55*,5%,u,34*,u
CC(=O)NCCC(=O)Nc1cc(S(=O)(=O)N2CCCCC2)ccc1Oc1ccccc1,-9,-16%,11%,-4,-1%
CCc1ccc(CNC(=O)c2ccc(Cn3c(=O)c4cccn4c4cccnc43)cc2)cc1,x,x,x,x,5%[46.1 µM]
Cc1cccc(N2CCN(C(=O)CCNS(=O)(=O)c3ccc4c(c3)CCC(=O)N4)CC2)c1C,12,-5%,u,-3,6.5µM*
COc1ccc(N(CC(=O)Nc2ccccc2C(N)=O)S(=O)(=O)c2ccc(C)c([N+](=O)[O-])c2)cc1,45,-4%,u,23*,-35%
CCCCn1c(N)c(N(CCC(C)C)C(=O)CC2CCCC2)c(=O)[nH]c1=O,x,12%,2%,x,u
CS(=O)(=O)c1cnc2c(-c3ccc(F)cc3)cnn2c1N,61*,32%,5%,58*,6%
O=C(NCCc1ccc(C(F)(F)F)cc1)C1COc2ccccc2O1 (stereo not given),112*,7%,4%,42*,11%
COc1ccc(C(=O)NCCn2ccc3ccccc32)cc1,4,1%,u,13*,u
O=C(Nc1ccc(Cl)cn1)C1COc2ccccc2O1 (stereo not given),51*,-5%,9%[46.1 µM],29*,16%
CCOc1ccc(N(CC)C(=O)c2cc3c(s2)-c2ccc(Cl)cc2SC3)cc1,x,x,9%[46.1 µM],x,u
Cc1ccc(NC(=O)c2cc(-c3ccccc3)n[nH]2)cc1,49*,0%,x,39*,x
COc1ccc(C(=O)c2c[nH]c3ccccc23)cc1,65*,-7%,u,61*,u
CCNc1c(NC(=O)C2CCC(C)CC2)c(=O)oc2ccccc12 (stereo not given),-8,2%,9%[46.1 µM],-1,4%
N/C(=N\OC(=O)c1cccc2ccccc12)c1ccncc1,67*,17%,x,45*,x
CC(C(=O)O)n1nc(-c2ccccc2)c2ccccc21 (stereo not given),-8,5%,x,-1,x
COc1cc(OC)c(OC)cc1CN1CCN(Cc2cccn2C)CC1,-6,4%[2.32 µM],21µM*,-1,0%
CCCCn1c(N)c(N(Cc2ccccc2OC)C(=O)C(C)Oc2cccc(Cl)c2)c(=O)[nH]c1=O (stereo not given),x,-3%,x,x,x
COc1ccccc1NC(=O)Cn1c(=O)n(Cc2ccc3c(c2)OCO3)c(=O)c2oc3ccccc3c21,x,x,x,x,6%[46.1 µM]
CC(C)c1ccc2oc(-c3cccc(NC(=O)c4ccc5c(c4)OCCO5)c3)nc2c1,x,x,3%[46.1 µM],x,3%[46.1 µM]
CN(Cc1cccnc1)C(=O)c1ccc(Cl)c(NS(=O)(=O)c2ccc(F)cc2)c1,x,-4%,u,x,7%
O=C(CCCN1C(=O)/C(=C/c2ccccc2Cl)SC1=S)NNC(=O)c1ccncc1,-9,91%,u,-4,u
O=C(c1ccc([N+](=O)[O-])o1)N1CCc2ccccc21,38*,-14%,u,14*,-12%
SMILES,Shiga inhibitor,AMA1 RON2 block,MARV entry inh,Cycloheximide cs,Lassa entry inh
CC(=O)c1cc(-c2ccc(F)cc2)n(CCC(=O)Nc2cc(C)[nH]n2)c1C,11,-14%,0%,-5,-25%
CC(=O)Nc1ccc(SC[C@H](CC(C)C)N2CCN(CCc3ccccc3)CCC2=O)cc1,-5,3%,x,-1,x
CCOC(=O)Cc1c(C)nc2c(-c3ccc(Cl)cc3)c(C)[nH]n2c1=O,-9,6%,u,-1,u
CC(NCc1cccc(OCc2ccccc2)c1)C(O)c1ccccc1 (stereo not given),-10,-5%,x,-2,x
COc1ccc(-c2cc3ccc(OCC(C)=O)cc3oc2=O)cc1,127*,-6%,x,57*,x
CCN1/C(=C/c2ccc3cc(C)ccc3[n+]2CC)Sc2cc(C)ccc21,-21,-4%,x,2,x
O=C(N/N=C/CCc1ccccc1)c1ccccc1,53*,81%,4%,37*,u
O=[N+]([O-])c1ccc(CNc2cccc(Cl)c2)s1,25,-24%,u,-2,-3%
CCN(C(=O)c1ccc(NC(=O)C2CCCCC2C(=O)O)cc1)c1ccccc1 (stereo not given),x,-6%,x,x,x
Cc1ccc(N2C(=O)[C@@H]3[C@H](C2=O)C2c4ccccc4C=CN2[C@@H]3C(=O)c2ccco2)cc1 (stereo not given in full),29*,0%,-19%,20,-5%
Cc1cc(Br)c(NC(=O)CCl)c(Br)c1,-2,-4%,u,3,-14%
O=C(Oc1ccc(-c2cnc3ccccc3n2)cc1)c1ccco1,64,12%,u,23*,-4%
Cc1ccc(OCC(=O)N2CCOCC2)cc1C,44*,-1%,u,31*,u
OCc1ccc(-c2nn(Cc3ccccc3)c3ccccc23)o1,x,-18%,2.6µM*,x,2.9µM*
O=C(NCCc1ccccn1)C1CCCN1S(=O)(=O)c1ccc(Cl)cc1 (stereo not given),8,23%,u,-1,21%[46.1 µM]
COc1ccc(Br)cc1CN(C)CC(=O)NCCc1ccccc1,-12,-23%,-25%[46.1 µM],1,3%
CCC/C=N/NC(=O)c1ccc(F)cc1,75*,1%,23%[46.1 µM],24*,18%[46.1 µM]
ONC(=Nc1ccccc1)C(=Nc1ccccc1)NO,-12,11%,-1%,2,u
Oc1ccc(Cn2ccnc2)c2cccnc12,-6,-85%,u,-2,u
CCN(CC)c1ccc(NC(=O)/C=C\c2ccccc2Cl)cc1,64*,-15%,11%,27*,-7%
O=[N+]([O-])c1ccccc1-c1ccc(CN2CCN(c3ccccc3)CC2)o1,-5,u,2%[46.1 µM],-1,12%[46.1 µM]
COc1ccc2nc(NC(=O)CSCC(=O)Nc3cc(C)on3)sc2c1,x,22%,u,x,u
COc1cc(/C=C(\C#N)C(=O)Nc2ccc3c(c2)OCCO3)ccc1O,51*,0%,x,33*,x
CC(C)c1ccc(NC(=O)CSC2=Nc3ccccc3C3=NC(CC(=O)NCc4ccco4)C(=O)N23)cc1 (stereo not given),x,x,x,x,-26%[46.1 µM]
COc1ccc(NC(=O)CSc2ccccc2)c(OC)c1,83*,5%,-2%,43*,u
C#CCN1C(=O)[C@@]2(CC(C)=CC[C@@H](C)O2)c2ccccc21,x,x,16%[14.2 µM],x,x
CC(=O)Nc1nc(-c2ccccc2)ns1,38*,11%,u,23*,5%
O=C(NCCc1c[nH]c2ccccc12)c1ccc(F)cc1F,116*,-5%,u,25*,-3%[46.1 µM]
